Reference: PubChem BioAssay (Tox21)
Records with an inconclusive call do not appear. Where a call stands in place of a potency, no number is given. Activity calls are given as the source filed them. Calls come from the whole dose curve; as a rule, active = well fitted cell-killing curve with a large enough effect in the repeat runs; inconclusive = weak or mixed curves, or effect the other way; inactive = no such curve, though single readings can be large or run the other way.

Assay: qHTS assay to identify small molecule agonists of the vitamin D receptor (VDR) signaling pathway - cell viability counter screen (AID 743224); note: nearly all actives have a fitted effect of over 50% in size
Conditions: VDR-bla HEK293T viability, CellTiter-Glo luminescence, 16 h; series mostly up to 62.6 µM
Description: U.S. Tox21 Program National Center for Advancing Translational Sciences [NCATS] NIH Chemical Genomics Center [NCGC] U.S. Environmental Protection Agency [EPA] National Institutes of Environmental Health Sciences [NIEHS] National Toxicology Program [NTP] U.S. Food and Drug Administration [FDA] Tox21 Assay Overview: The vitamin D receptor (VDR), a member of nuclear hormone receptor superfamily, plays a critical role in calcium homeostasis and bone metabolism. It is also involved in cell differentiation and growth, and thrombogenicity. […] The cytotoxicity of the Tox21 compound library against the VDR-bla cell line was tested in parallel by measuring the cell viability using CellTiter-Glo assay (Promega, Madison, WI) in the same wells.
Tox21 Assay Protocol Summary: VDR-bla cells were dispensed at 2,000 cells/6 uL/well into black wall/clear-bottom 1536-well plates using a Multidrop Combi (Thermo Fisher Scientific, Waltham, MA) dispenser. After the assay plates were incubated at a 37C and 5% CO2 for 4 h, 23 nL of compounds dissolved in DMSO, positive controls or DMSO only was transferred to the assay plate by a Pintool station (Kalypsys, San Diego, CA). The plates were incubated at 37C and 5% CO2 for 16 h. After 1 uL of LiveBLAzerTM B/G FRET substrate was added using a Bioraptr Flying Reagent Dispenser (FRD) workstation (Beckman Coulter, Indianapolis, IN, USA), the plates were incubated at room temperature for 2 h, and fluorescence intensity was measured by an Envision plate reader (PerkinElmer, Shelton, CT). For cell viability readout that measures cytotoxicity, 3 ul/well of CellTiter-Glo reagent was added into the assay plates using a FRD. After 30 min incubation at room temperature, the luminescence intensity in the plates was measured using a ViewLux (PerkinElmer) plate reader.
Potency is the fitted concentration of half-maximal effect.

| SMILES | Potency |
| --- | --- |
| Cc1nc2c([nH]1)c(=O)n(C)c(=O)n2Cc1ccco1 | inactive |
| OCCOc1ccc(OCCO)cc1 | inactive |
| CCN(Cc1ccncc1)C(=O)C(CO)c1ccccc1 (stereo not given) | inactive |
| CC(C)CNCC(C)C | inactive |
| Cc1cc(O)cc2c1O[C@](C)(CCC[C@H](C)CCC[C@H](C)CCCC(C)C)CC2 | inactive |
| NC(=O)c1ccc([N+](=O)[O-])cc1 | inactive |
| CCCc1cc(C(N)=S)ccn1 | inactive |
| COCCCOCCCOC | inactive |
| CCOC(=O)C(=O)OCC | inactive |
| CN(C)CCCN1c2ccccc2CCc2ccc(Cl)cc21 | 43.6 µM (active) |
| N=C(N)c1ccc2cc(OC(=O)c3ccc(N=C(N)N)cc3)ccc2c1 | inactive |
| CCS(=O)(=O)c1ccc(OC)c(C(=O)OC)c1 | inactive |
| CCCCCCOC(=O)CCCCC(=O)OCCCCCC | inactive |
| COC(=O)[C@@H](N)Cc1ccc(O)c(O)c1 | inactive |
| O=c1[nH]c(=O)n([C@H]2C[C@H](O)[C@@H](CO)O2)cc1I | inactive |
| CN1CCN(c2cc3c(cc2F)c(=O)c(C(=O)O)cn3-c2ccc(F)cc2)CC1 | inactive |
| CC(=O)OCC(=O)[C@@]1(O)CC[C@H]2[C@@H]3CCC4=CC(=O)CC[C@]4(C)[C@H]3C(=O)C[C@@]21C | inactive |
| CCC(C)C1CCCCC1=O (stereo not given) | inactive |
| C=CCS(=O)(=O)O | inactive |
| CC/C=C\CC/C=C/C(OCC)OCC | inactive |

| SMILES | Potency |
| --- | --- |
| O=C(CCCN1CCN(c2ccccn2)CC1)c1ccc(F)cc1 | inactive |
| CCOC(=O)c1c(C)n(C)c2ccc(O)cc12 | inactive |
| CCc1ccc(O)c(OC)c1 | inactive |
| CC(C)NC(=O)NC(C)C | inactive |
| Nc1cc(=O)[nH]c(N)n1 | inactive |
| CCCCCOC(=O)CCCCC | inactive |
| CC1=CC(C)C(C=O)CC1 (stereo not given) | inactive |
| CC(=O)N(CC(O)CO)c1c(I)c(C(=O)NCCO)c(I)c(C(=O)NCC(O)CO)c1I (stereo not given) | inactive |
| CC(C)NCC(O)c1ccc(NS(C)(=O)=O)cc1 (stereo not given) | inactive |
| CN(C(=O)c1c(O)c2ccccc2n(C)c1=O)c1ccccc1 | inactive |
| NS(=O)(=O)c1cc(C(=O)NN2C[C@H]3[C@H]4CCC(C4)[C@H]3C2)ccc1Cl | inactive |
| CC(NC(CCc1ccccc1)C(=O)O)C(=O)N1C(=O)N(C)CC1C(=O)O (stereo not given) | inactive |
| CC(=O)OC/C=C(\C)CC/C=C(\C)CCC=C(C)C | inactive |
| Oc1ccc(C2CNCCc3c2cc(O)c(O)c3Cl)cc1 (stereo not given) | inactive |
| CCCCC(CC)COC(=O)c1ccccc1O (stereo not given) | inactive |
| C=C[Si](OC(=C)C)(OC(=C)C)OC(=C)C | inactive |
| CC(=O)Nc1c(I)cc(I)c(C(=O)O)c1I | inactive |
| Nc1c[n+](N2CCOCC2)no1 | inactive |
| Cc1sccc1Br | inactive |
| CCOC(=O)c1cccc(N)c1 | inactive |
